In the library only some 3.2% were active in any assay of this set; here they are far more common.
GLP-1R agonist: activates the human GLP-1 receptor; P43220; HEK293 GLP-1R CRE-luciferase, luminescence, 4-6 h; cells express a hypersensitive GLP-1R form; Potency, µM (doses to about 45.6 µM), hits mostly activators; hit rate 0.007% among 380,000
GLP1R cytotox: cytotoxicity counter-screen for GLP-1 receptor inverse agonists; HEK293 cAMP-luciferase reporter cells, luminescence, 24 h; Potency, µM (doses to about 38.3 µM), actives largely listed as inhibitors; hit rate 0.13% among 410,000;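 note: loss of luciferase light is scored as toxicity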
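A 23 nL compound transfer followed 12 hours of cell culture at 37 deg C; exposure then lasted 24 hr. Luciferase assay detection reagent was dispensed and plates read for luminescence after a 12 min room-temperature wait.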
ClpP mod: qHTS Assay for Activators of ClpP. ATP-dependent Clp protease proteolytic subunit (Bacillus subtilis (strain 168)), P80244. purified B. subtilis ClpP, FRET peptide cleavage, 20 min. Potency, µM (top dose mostly 57.5 µM). hit rate 1.9% among 340,000. AID 651965, 2013; active = well fitted falling curve with a large enough effect; inconclusive = small, poorly fitted or top-dose-only effect; inactive = no such curve, though single readings can be large or run the other way; note: the source files actives as falling curves though it sought activators and does not explain the sign; nearly all actives have a fitted effect of over 65% in size
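Purified B. subtilis ClpP, 10 microg/mL final in Tris/HCl pH8 with KCl, BSA, glycerol and Tween-20, cleaved an Abz/nitrotyrosine-quenched decapeptide. Fluorescence (ex 320, em 430) was read at 0 and 20 min at room temperature. Delta was normalized to 5.8 microM ADEP and DMSO/no-enzyme controls.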
GLP-1R inv ag: GLP-1 receptor (human) inverse agonism. HEK293 GLP-1R CRE-luciferase, luminescence, 24 h; GLP-1R form is constitutively active. AID 624417. P43220. Potency, µM (highest dose often 38.3 µM), most hits filed as inhibitors. hit rate 1.6% among 410,000; note: nearly all actives have a fitted effect of over 55% in size
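Readout was luciferase luminescence, measured 12 min after detection reagent at room temperature. Beforehand, GLP-1R reporter HEK293 cells had sat 12 h, then received compounds for 24 hr at 37 deg C.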
A number is an active result; – = inactive; ? = inconclusive; · = not tested or not shown; [ ] = remark or other dose. Unless noted, calls come from the whole dose curve; as a rule, active = well fitted curve in the direction sought with a large enough effect; inconclusive = small, poorly fitted or top-dose-only effect, or another doubt; inactive = no such curve, though single readings can be large; an effect the other way counts as inactive or inconclusive.

SMILES	GLP-1R agonist	GLP1R cytotox	ClpP mod	GLP-1R inv ag
CCOC(=O)/C(=N\Nc1ccc(Br)cc1)N1CCN(c2ccccc2OC)CC1	–	?	·	2.2µM
Cc1cc(NC(=O)C(C)C)cc(-c2nc3ncccc3o2)c1O	–	–	–	–
COc1cccc2c1cc1c(=O)n(CC(=O)NC3CC3)nc(C)n12	·	–	?	–
CCOC(=O)c1ccc(N2C(=O)c3n[nH]c(-c4ccco4)c3C2c2ccc(C)cc2)cc1 (stereo not drawn)	–	?	–	?
COc1ccccc1C(c1nnnn1CCc1ccccc1)N1CCN(c2ccccc2)CC1 (stereo not drawn)	–	–	–	–
Cc1cccc(Nc2nc3c(s2)CCCC3)c1	–	?	–	?
Cc1cccc(N(C)S(=O)(=O)c2c(C(=O)N3CCCCCC3)c(C)n(C)c2C)c1	·	–	–	–
Cc1onc(-c2ccccc2Cl)c1C(=O)Nc1nnc(-c2ccc(Br)cc2)s1	–	–	–	10µM
Cc1cc2c(cc1C)C(c1ccccc1OC(C)C)CC(=O)N2 (stereo not drawn)	–	–	·	10µM
COc1ccc(CN2CCN(CCCCOc3ccc(Cl)cc3)CC2)c(OC)c1OC	–	–	·	7.9µM
COc1nc(-c2ccccc2)ccc1-c1noc(-c2ccccc2Br)n1	·	–	–	–
COc1ccc(/C=N/N=C2/NC(=O)C(CC(=O)NC(C)C)S2)cc1 (stereo not drawn)	–	–[0.307 µM]	14µM	–[0.307 µM]
Cc1nn(CC(=O)NCc2cccc(F)c2)c(=O)c2c(C)n(-c3ccc(Cl)cc3)nc12	·	–	?	–
CCc1nn2c(=O)cc(COC(=O)c3ccco3)nc2s1	·	–	–	–
CCC(=O)Nc1ccc(S(=O)(=O)NCc2cccn2Cc2cccc(C)c2)cc1	·	–	–	?
CCCCn1cc2c(c1-c1ccc(Br)cc1)c(=O)n(C)c(=O)n2C	·	–	–	–
COc1ccc(C(=O)Nn2c(SCc3cccc([N+](=O)[O-])c3)nc3ccccc3c2=O)cc1	–	–	–	5.62µM
Cc1ccc(NC(=O)Cn2cc(S(=O)(=O)N3CCCC3)c(S(=O)(=O)N3CCCC3)c2)cc1F	·	–	–	–
CCOc1ccc(CN2CCNC(=O)C2CC(=O)NCc2csc(C)n2)cc1 (stereo not drawn)	–	–	28.2µM	–
Cc1ccc(NC(=S)NC(NC(=O)c2ccccc2C)C(Cl)(Cl)Cl)c(C)c1 (stereo not drawn)	–	?	–	5.62µM
CCCCCCCCCC[n+]1ccc(/C=C/c2c[nH]c3ccccc23)c2ccccc21	·	·	–	·
Cc1cccc(NC(=O)c2ccc3c(c2)OCCO3)c1	–	–	·	11.2µM
COC(=O)c1cc(NC(=O)c2oc(=O)c3ccccc3c2-c2ccccc2)cc(C(=O)OC)c1	–	–	–	–
CN(C(=O)CSc1nc2ccc(NC(=O)c3cccc(F)c3)cc2s1)c1ccccc1	·	?	?	5.6µM
CCOC(=O)c1c(/N=C/N(C)C)sc(/C=N/Nc2ccccc2)c1-c1ccc(Cl)cc1	–	–	–	10µM
SMILES	GLP-1R agonist	GLP1R cytotox	ClpP mod	GLP-1R inv ag
CN(C)C(=O)N1CCC(C(=O)NCc2ccc(F)cc2Cl)CC1	–	–	–	–
CCOc1ccccc1CNC(=O)CN1C(=O)C2CCCCN2c2ccc(C(=O)N(C)C)cc21 (stereo not drawn)	·	–	–	–
Cc1nc2c(sc(=S)n2Cc2ccco2)c(=O)n1CC(=O)Nc1ccccc1	–	–	–	4.5µM
CC(NC(=O)c1ccc2c(c1)CCN2S(=O)(=O)c1ccc(Cl)cc1)c1ccccc1 (stereo not drawn)	·	–	–	?
COc1cc2c(cc1OC)/C(=C/c1ccc(Br)cc1)C(=O)OC2	–	–	–	11.2µM
C#CC(=O)N(c1cccc(OC)c1)C(C(=O)NC1CCCC1)c1cccs1 (stereo not drawn)	–	?	–	3.16µM
CCc1ccc(C2=NN(CCC(=O)NCCc3ccc(OC)c(OC)c3)C(=O)CC2)cc1	·	–	–	–
COC(=O)c1ccc(CNCC(O)COc2ccc(-c3ccccc3)cc2)cc1 (stereo not drawn)	–	–	·	–
CSc1ccccc1NC(=O)CO/N=C(\C)c1cc2ccccc2o1	–	–	–	?
CCCNC(=O)CCSc1nc(-c2ccc3c(c2)OCO3)cc(C(F)(F)F)n1	–	–	–	–
C/C(=N\NC(=O)c1c(Cl)c(C)nn1C)c1ccc(NC(=O)COc2ccc(Cl)cc2C)cc1	–	–	25.1µM	–
C=CCNC(=S)N/N=C/c1ccc(N(CC)Cc2ccccc2)cc1	–	–	8.9µM	?
O=C1CCCC2=C1C(c1cccs1)Nc1ccccc1N2 (stereo not drawn)	–	–	20µM	–
O=C(Nc1ccccc1)C1=C[C@H](c2csc3ccccc23)C[C@H](OCc2ccc(CO)cc2)O1	–	–	–	10µM
COc1ccc(OC)c(CNC(=O)c2ccc3nc(C(C)C)oc3c2)c1	·	–	32µM	–
COc1ccc(CCNC(=O)CCc2c(C)nc3c4cccnc4nn3c2C)cc1OC	·	–	?	–
COCCCNC(=O)c1oc2c(c1C)-c1nn(Cc3ccc(Cl)cc3)cc1CC2	·	–	32µM	?
CCOC(=O)C1CCCN(C(=O)c2cc(-c3ccc(F)cc3)nc3ccccc23)C1 (stereo not drawn)	–	–	·	7.9µM
COc1ccc2c(C)c(CCC(=O)NCCc3ccc(OC)c(OC)c3)c(=O)oc2c1	·	–	–	–
Cc1ccc(C(=O)Nc2cc(C(C)C)c(O)c(C(C)C)c2)cc1	–	–	–	4.47µM
O=C(COc1ccc(F)cc1)Nc1cc(S(=O)(=O)N2CCCCC2)ccc1N1CCCCC1	–	–	16µM	?
CCNc1nc(Oc2ccc(OCC(=O)OC)nn2)nc(N2CCOCC2)n1	–	–	–	–
Cc1ccc(-c2nc(-c3ccccn3)no2)cc1Cl	–	–	–	1.58µM
COc1cc2c(Nc3ccc(Br)cc3F)ncnc2cc1OCC1CCN(C)CC1	–	·	·	·
COc1ccc(CN([C@H](CO)CC(C)C)S(=O)(=O)N(Cc2ccccc2)[C@H](CO)CC(C)C)cc1	–	?	–	4.5µM
SMILES	GLP-1R agonist	GLP1R cytotox	ClpP mod	GLP-1R inv ag
Cc1ccc2c(CN(C)Cc3ccc(Cl)cc3Cl)cc(=O)oc2c1	–	–	·	11.2µM
COc1ccc2cc(CN(CCO)C(=O)c3ccccc3F)c(=O)[nH]c2c1	–	–	?	–
CN(CC(=O)Nc1cccc(F)c1)C(=O)c1cc(-c2ccccc2)nc2ccccc12	–	?	–	?
COc1ccc(CCNC(=O)c2cc3ccccc3oc2=O)cc1	–	–	–	–
COc1ccc(NC(=O)CCCn2c(=O)c3cccn3c3cccnc32)cc1Cl	·	–	?	–
COc1ccc(CNC(=S)Nc2cc(C)ccc2C)cc1	–	–	–	?
CC(C)[C@H](NS(=O)(=O)c1ccccc1)C(=O)OCc1cc([N+](=O)[O-])cc2c1OCOC2	–	–	–	?
CC(C)c1ccc(C2=NC(c3ccncc3)=Nc3ccc(F)cc3N2)cc1	·	–	–	–
Cc1c(CCOC(=O)C2C3CC4CC(C3)CC2C4)sc[n+]1CC(=O)c1ccc(Br)cc1 (stereo not drawn)	–	?	–	11.2µM
O=C1CCCc2ccccc2N1Cc1ccc(Cl)cc1Cl	–	–	–	11µM
COc1ccccc1CNC(=O)C1CCN(Cc2cc3ccccc3n2Cc2cccc(C)c2)CC1	·	–	–	?

Screening results deposited in PubChem BioAssay by National Center for Advancing Translational Sciences (NCATS).
